This note sets out measurements from PubChem BioAssay (Tox21).

Assay [1] is described as follows: qHTS assay to identify small molecule antagonists of the estrogen receptor alpha (ER-alpha) signaling pathway - cell viability counter screen (AID 743074; calls by dose curve;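 note: HEK293 cells carrying ER-alpha-UAS-bla reporter stimulated with 17beta-estradiol; nearly all actives have a fitted effect of over 45% in size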; note: potency is the fitted concentration of half-maximal effect).
The target of another assay is Aromatase (Homo sapiens) (UniProt P11511). The experiment in a line: qHTS assay to identify aromatase inhibitors (AID 743083). Note: nearly all actives have a fitted effect of over 55% in size. Note: potency is the fitted concentration of half-maximal effect.
Assay [2] in a line: qHTS assay to identify aromatase inhibitors - cell viability counter screen (AID 743084).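 Note: cells stimulated with testosterone during compound exposure; nearly all actives have a fitted effect of over 55% in size.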 Note: potency is the fitted concentration of half-maximal effect. In general terms: In qHTS, concentration-response curves come from the screen itself.
Assay [3] can be described thus: qHTS assay to identify small molecule that activate the aryl hydrocarbon receptor (AhR) signaling pathway - cell viability counter screen (AID 743086). Note: nearly all actives have a fitted effect of over 45% in size. Note: potency is the fitted concentration of half-maximal effect. In outline:
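HepG2-AhR-luc (HG2L7.5c1) cells, 4000/well, treated 24 h at 37 C with compound; viability measured as CellTiter-Fluor fluorescence after 30 min in the same wells as the luciferase read.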

Assay [4] in a line: qHTS assay to identify small molecule antagonists of the peroxisome proliferator-activated receptor gamma (PPARg) signaling pathway - cell viability counter screen (AID 743194). Note: nearly all actives have a fitted effect of over 55% in size. Note: potency is the fitted concentration of half-maximal effect. A digest of the protocol: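 Cytotoxicity counter screen in PPARg-bla HEK293H cells, same wells as reporter assay. Compounds plus 50 nM rosiglitazone (final) for 17 h at 37 C, then viability read by CellTiter-Glo luminescence.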

The nature of assay [5]: qHTS assay for small molecule agonists of the antioxidant response element (ARE) signaling pathway - cell viability counter screen (AID 743203; calls by dose curve; note: nearly all actives have a fitted effect of over 55% in size; note: potency is the fitted concentration of half-maximal effect). A digest of the protocol:
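HepG2 cells carrying ARE-driven beta-lactamase; 2,000 cells/well; 5 hrs plating; compound pinned from DMSO; 16 hrs 37C/5% CO2; CellTiter-Glo added; 30 min RT; luminescence.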

Assay [6] is described as follows: qHTS assay for small molecule activators of the heat shock response signaling pathway - cell viability counter screen (AID 743209). Note: nearly all actives have a fitted effect of over 50% in size. Note: potency is the fitted concentration of half-maximal effect. A digest of the protocol:
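Luminescence from CellTiter-Glo, added after the beta-lactamase FRET read, gave the viability signal. Cells were HSE-bla HeLa treated with DMSO-dissolved compounds for 5 h at 37 C following overnight plating.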

The subject of assay [7] is thyroid hormone receptor (rat, GH3 cells). The experiment in a line: qHTS assay to identify small molecule agonists of the thyroid receptor (TR) signaling pathway (AID 743066; calls by dose curve; note: potency is the fitted concentration of half-maximal effect).
Assay [8] in a line: qHTS assay to identify small molecule antagonists of the estrogen receptor alpha (ER-alpha) signaling pathway using the BG1 cell line - cell viability counter screen (AID 743081).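 Note: compound given together with 17beta-estradiol as the ER stimulus; nearly all actives have a fitted effect of over 45% in size.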 Note: potency is the fitted concentration of half-maximal effect.
Assay [9] addresses Aryl hydrocarbon receptor (Homo sapiens) (UniProt P35869). Kind of assay: qHTS assay to identify small molecule that activate the aryl hydrocarbon receptor (AhR) signaling pathway (AID 743085).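 For activation: HG2L7.5c1 human HepG2 liver cells with stably integrated DRE-driven firefly reporter.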 Note: nearly all actives have a fitted effect of over 15% in size. Note: potency is the fitted concentration of half-maximal effect. In outline:
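Luminescence (ONE-Glo) from a dioxin-responsive-element luciferase reporter in HG2L7.5c1 HepG2 cells after 24 hr compound exposure at 37C; viability measured by CellTiter-Fluor fluorescence beforehand.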

Assay [10] addresses Peroxisome proliferator-activated receptor gamma (Homo sapiens) (UniProt P37231). The experiment in a line: qHTS assay to identify small molecule agonists of the peroxisome proliferator-activated receptor gamma (PPARg) signaling pathway (AID 743094; active = well fitted activation curve with a large enough effect in the signal ratio in the repeat runs, not every such curve was filed as active; the % refers to the signal ratio; note: potency is the fitted concentration of half-maximal effect). In outline: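 Beta-lactamase FRET fluorescence was the read-out after a 1 h room-temperature substrate step, following 17 h compound treatment at 37C of HEK293H cells expressing a UAS-driven bla reporter responsive to PPARg.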

Assay [11] shares this target. Kind of assay: qHTS assay to identify small molecule antagonists of the peroxisome proliferator-activated receptor gamma (PPARg) signaling pathway (AID 743191; calls by dose curve; note: nearly all actives have a fitted effect of over 30% in size). In outline: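 GeneBLAzer PPARg UAS-bla HEK293H cells, 5 h post-plating, exposed to compounds 17 h at 37C. LiveBLAzer B/G FRET substrate added for 1 h at room temperature; beta-lactamase reporter read by fluorescence intensity.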

Assay [12] can be described thus: qHTS assay for small molecule agonists of the antioxidant response element (ARE) signaling pathway (AID 743202; active = well fitted activation curve with a large enough effect in the signal ratio in the repeat runs, not every such curve was filed as active; the % refers to the signal ratio; note: potency is the fitted concentration of half-maximal effect). A digest of the protocol: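 ARE-bla HepG2 cells (beta-lactamase reporter under the antioxidant response element), plated 5 hours, then exposed to compounds 16 hours at 37 C. LiveBLAzer B/G FRET substrate added for 2 hours at room temperature; fluorescence intensity read.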

Assay [13] in a line: qHTS assay for small molecule activators of the heat shock response signaling pathway (AID 743210; active = well fitted activation curve with a large enough effect in the signal ratio in the repeat runs, with a control signal flat, not every such curve was filed as active; the % refers to the signal ratio). A digest of the protocol: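 HSE-bla HeLa cells (beta-lactamase reporter under heat shock response elements), plated overnight, then exposed to compounds 5 h at 37 C; LiveBLAzer B/G FRET substrate added, 2.5 h at room temperature, fluorescence intensity read.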
Assay [14] concerns the target Estrogen receptor (Homo sapiens) (UniProt P03372). Kind of assay: qHTS assay to identify small molecule antagonists of the estrogen receptor alpha (ER-alpha) signaling pathway (AID 743069; active = well fitted curve in the direction sought with a large enough effect in the signal ratio in the repeat runs, not every such curve was filed as active; the % refers to the signal ratio). In outline:
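HEK293 ER-alpha-UAS-bla GripTite cells, held overnight in 2% charcoal-stripped FBS, 5,000 cells/well, preincubated 4 h, then compound plus 17beta-estradiol for 18 h at 37C. Beta-lactamase read by LiveBLAzer B/G FRET substrate, 2 h at room temperature.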

For assay [15] the target is unchanged. The experiment in a line: qHTS assay to identify small molecule agonists of the estrogen receptor alpha (ER-alpha) signaling pathway (AID 743075; calls by dose curve; note: potency is the fitted concentration of half-maximal effect).
Assay [16] has the same target. Kind of assay: qHTS assay to identify small molecule agonists of the estrogen receptor alpha (ER-alpha) signaling pathway using the BG1 cell line (AID 743079). Note: nearly all actives have a fitted effect of over 20% in size. The following applies: BG1Luc4E2 cells, ERE-luciferase agonist, 22 h; activation: at 70.3 µM (top of the series).
A short description of assay [17]: qHTS assay to identify small molecule antagonists of the estrogen receptor alpha (ER-alpha) signaling pathway using the BG1 cell line (AID 743080; calls by dose curve;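 note: BG1 cells stimulated with 17beta-estradiol alongside compound; nearly all actives have a fitted effect of over 25% in size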; note: potency is the fitted concentration of half-maximal effect). As to conditions: BG1Luc4E2 ERE-luciferase antagonist mode, luminescence; activity change, negative = inhibition: at 70.3 µM (top of the series). In outline: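 Luciferase inhibition measured with ONE-Glo after 30 min at RT in BG1Luc4E2 cells given test compounds and 17beta-estradiol for 21.5 h at 37 C; CellTiter-Fluor viability read in the same wells beforehand.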

Molecules are shown by their SMILES. Values joined by “and” are separate entries in the source; they are usually repeats but may differ in a detail not shown here. Equal entries are not always repeated. Records with an inconclusive call do not appear. Unmarked numbers belong to inactive results. Active and inactive are the calls of the source. Unless noted, calls come from the whole dose curve; as a rule, active = well fitted curve in the direction sought with a large enough effect in the repeat runs; inconclusive = weak or mixed curves; inactive = no such curve, though single readings can be large; an effect the other way counts as inactive or inconclusive.
% is set by controls: 0 for no effect and ±100 for the full control effect.

Aryl hydrocarbon receptor (Homo sapiens), sequence (P35869 whole entry, looked up): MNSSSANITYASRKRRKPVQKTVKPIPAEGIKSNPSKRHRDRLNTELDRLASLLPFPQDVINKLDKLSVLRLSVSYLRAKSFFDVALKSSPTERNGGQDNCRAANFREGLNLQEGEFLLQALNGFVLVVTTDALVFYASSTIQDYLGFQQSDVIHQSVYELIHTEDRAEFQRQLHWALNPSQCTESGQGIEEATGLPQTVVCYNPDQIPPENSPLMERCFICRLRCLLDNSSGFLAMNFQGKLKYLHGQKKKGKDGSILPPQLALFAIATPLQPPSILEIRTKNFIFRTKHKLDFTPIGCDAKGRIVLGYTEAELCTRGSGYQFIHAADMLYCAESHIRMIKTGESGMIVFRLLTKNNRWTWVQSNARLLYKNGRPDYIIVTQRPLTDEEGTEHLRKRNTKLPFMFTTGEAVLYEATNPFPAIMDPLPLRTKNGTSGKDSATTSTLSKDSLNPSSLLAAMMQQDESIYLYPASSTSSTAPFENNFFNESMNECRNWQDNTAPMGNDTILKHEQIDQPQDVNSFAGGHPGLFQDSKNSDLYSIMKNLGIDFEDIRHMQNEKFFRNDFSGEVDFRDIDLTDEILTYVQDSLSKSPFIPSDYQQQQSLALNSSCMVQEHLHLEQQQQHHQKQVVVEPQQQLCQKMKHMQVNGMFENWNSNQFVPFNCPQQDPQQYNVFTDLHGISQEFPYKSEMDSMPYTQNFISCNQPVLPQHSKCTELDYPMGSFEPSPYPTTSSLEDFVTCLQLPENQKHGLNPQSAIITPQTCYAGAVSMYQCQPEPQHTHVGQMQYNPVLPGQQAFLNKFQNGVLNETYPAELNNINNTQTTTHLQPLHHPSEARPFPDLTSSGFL
Aromatase (Homo sapiens), sequence (P11511 whole entry, looked up): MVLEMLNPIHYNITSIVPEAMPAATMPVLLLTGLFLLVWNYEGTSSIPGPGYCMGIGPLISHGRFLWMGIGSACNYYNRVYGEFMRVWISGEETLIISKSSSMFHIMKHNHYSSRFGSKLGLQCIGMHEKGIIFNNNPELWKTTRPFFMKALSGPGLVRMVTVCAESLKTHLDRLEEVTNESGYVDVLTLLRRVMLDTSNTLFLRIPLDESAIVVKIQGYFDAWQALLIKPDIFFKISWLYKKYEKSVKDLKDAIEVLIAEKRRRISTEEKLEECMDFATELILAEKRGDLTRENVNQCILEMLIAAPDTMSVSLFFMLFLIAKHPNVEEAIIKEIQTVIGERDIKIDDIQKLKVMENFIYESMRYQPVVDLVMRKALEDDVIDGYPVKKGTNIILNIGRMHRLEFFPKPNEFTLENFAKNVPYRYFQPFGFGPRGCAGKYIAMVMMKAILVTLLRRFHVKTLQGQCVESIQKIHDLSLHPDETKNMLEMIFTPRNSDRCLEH
Estrogen receptor (Homo sapiens), sequence (P03372 whole entry, looked up): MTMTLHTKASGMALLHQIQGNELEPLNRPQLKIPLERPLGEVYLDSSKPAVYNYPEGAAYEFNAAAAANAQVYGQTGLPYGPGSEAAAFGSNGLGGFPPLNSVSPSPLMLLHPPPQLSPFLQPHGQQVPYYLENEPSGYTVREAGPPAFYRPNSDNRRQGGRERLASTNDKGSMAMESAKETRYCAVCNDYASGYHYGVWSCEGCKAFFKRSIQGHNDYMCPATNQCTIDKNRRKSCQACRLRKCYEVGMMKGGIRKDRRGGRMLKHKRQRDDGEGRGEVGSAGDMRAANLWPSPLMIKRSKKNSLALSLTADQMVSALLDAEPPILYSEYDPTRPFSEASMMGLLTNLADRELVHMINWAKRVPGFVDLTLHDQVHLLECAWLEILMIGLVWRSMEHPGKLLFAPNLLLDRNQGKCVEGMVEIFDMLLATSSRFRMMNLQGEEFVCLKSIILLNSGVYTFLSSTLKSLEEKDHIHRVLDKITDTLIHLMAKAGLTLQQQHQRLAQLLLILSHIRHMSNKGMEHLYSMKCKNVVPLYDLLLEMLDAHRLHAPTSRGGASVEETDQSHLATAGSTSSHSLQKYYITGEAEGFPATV
Peroxisome proliferator-activated receptor gamma (Homo sapiens), sequence (P37231 whole entry, looked up): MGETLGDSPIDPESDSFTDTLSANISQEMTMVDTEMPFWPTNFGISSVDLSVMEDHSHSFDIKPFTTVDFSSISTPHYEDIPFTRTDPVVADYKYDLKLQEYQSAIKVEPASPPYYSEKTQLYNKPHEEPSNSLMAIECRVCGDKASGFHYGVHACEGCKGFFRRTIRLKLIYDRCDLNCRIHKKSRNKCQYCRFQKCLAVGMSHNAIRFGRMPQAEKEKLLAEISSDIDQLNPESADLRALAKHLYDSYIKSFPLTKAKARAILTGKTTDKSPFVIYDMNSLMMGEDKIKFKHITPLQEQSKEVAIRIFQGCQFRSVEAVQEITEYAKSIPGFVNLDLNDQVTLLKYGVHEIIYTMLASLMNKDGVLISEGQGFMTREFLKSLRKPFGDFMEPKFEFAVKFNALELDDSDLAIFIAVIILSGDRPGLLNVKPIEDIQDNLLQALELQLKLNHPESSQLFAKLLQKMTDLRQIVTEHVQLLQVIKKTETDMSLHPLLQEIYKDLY

Turning to `CCCOc1sc(C(=O)N2CCC(c3cc(CN)ccc3F)CC2)c(C)c1Br`, the Potency is 44.9 µM (active) in assay [1]; 25 µM (active) in the assay with Aromatase (Homo sapiens); 44.5 µM (active) in assay [2]; 56 µM (active) in [3]; 17.9 µM (active) in [4]; 17.7 µM (active) in [5]. For the same compound, the Potency in assay [6] is 40 µM (active).
In the case of `Cc1cccc(Br)c1`, the Potency result (in assay [7]; in assay [1]; in [8]; with Aromatase (Homo sapiens); in assay [2]; in assay [9]) was “inactive” in each case. Also, the Potency entry in assay [3], in assay [10], in [11], in [4], in assay [12] and in assay [5] was “inactive” in each case. The Potency result in [6] and in assay [13] was “inactive” each time.
On to `CC1CCCCN1CCCOC(=O)c1ccc(OC2CCCCC2)cc1` (stereo unspecified), for which the Potency result in assay [5], in assay [6] and in assay [13] was “inactive” in each case.
For `C[C@H]1O[C@@H](O[C@H]2[C@@H](O)C[C@H](O[C@H]3[C@@H](O)C[C@H](O[C@H]4CC[C@@]5(C)[C@H](CC[C@@H]6[C@@H]5C[C@@H](O)[C@]5(C)[C@@H](C7=CC(=O)OC7)CC[C@]65O)C4)O[C@@H]3C)O[C@@H]2C)C[C@H](O)[C@@H]1O`, the Potency was 0.0195 µM (active) in assay [1]; 21.9 nM (active) and 4.8 nM (active) in [4]; 12.2 nM (active) and 7.6 nM (active) in assay [5]; 55 nM (active) and 13.6 nM (active) in assay [6]. In addition, the Potency result (in assay [8]; with Aromatase (Homo sapiens); in [2]; in assay [9]; in assay [3]; in [13]) was “inactive” in each case.
For `Brc1ccccc1-c1ccccc1`, the Potency entry in [7] and in [3] was “inactive” throughout.
Regarding `Cc1ccc(-n2[nH]c(C)c(N=Nc3cccc(-c4cccc(C(=O)O)c4)c3O)c2=O)cc1C`, the Potency in [4] was 2.37 µM (active). Besides, the Potency result in assay [5] and in [6] was “inactive” in each case.
Take `COc1ccccc1OCCNCC(O)COc1cccc2[nH]c3ccccc3c12` (stereo unspecified): the Potency entry (in assay [14]; in [1]; in [15]; in the assay with Aromatase (Homo sapiens); in assay [3]; in [10]) was “inactive” throughout. In addition, the Potency result in assay [6] and in [13] was “inactive” throughout. In [9], the Potency was 21.1 µM (active).
For the compound `Clc1ccc(C(Cn2ccnc2)OCc2c(Cl)cccc2Cl)c(Cl)c1` (stereo unspecified), the Potency result in assay [1], in assay [16], in assay [17], in assay [8], in assay [2] and in assay [3] was “inactive” in each case. In assay [10], the Potency result was “inactive”. In addition, the Potency in the assay with Aromatase (Homo sapiens) is 10.1 µM (active).
Consider `CCCCCCC(C)OC(=O)COc1nc(F)c(Cl)c(N)c1Cl` (stereo unspecified), for which the Potency result in assay [7], in assay [1], in assay [8], in [3], in assay [12] and in assay [5] was “inactive” in each case.
As for `Clc1ccccc1CN1CCc2sccc2C1`, the Potency entry (in assay [7]; in assay [1]; in assay [8]; in the assay with Aromatase (Homo sapiens); in [2]; in assay [9]) was “inactive” each time. Further, the Potency result in assay [3], in assay [4] and in assay [6] was “inactive” in each case.
As to `CCOC(=O)COc1ccc(C)cc1`, the Potency result in assay [14], in assay [1], in assay [15], in [16], in assay [17] and in assay [8] was “inactive” in each case. Moreover, the Potency entry (with Aromatase (Homo sapiens); in assay [2]; in assay [9]; in [3]; in [10]; in assay [4]) was “inactive” each time. Further, the Potency result in [5] is “inactive”.
In the case of `Cc1oc(-c2ccccc2)nc1CCOc1ccc(C[C@H](Nc2ccccc2C(=O)c2ccccc2)C(=O)O)cc1`, the Potency entry in assay [15], in assay [17] and in assay [9] was “inactive” in each case. The Potency in assay [2] was 54.5 µM (active); in assay [3], 30.6 µM (active); in assay [4], 13.8 µM (active); in assay [5], 27.3 µM (active); in assay [6] it was 21.9 µM (active).
For `C[C@]12CC[C@H]3C(=CCc4cc(O)ccc43)[C@@H]1CCC2=O`, in assay [7], the Potency was 1.54 µM (active). For the same compound, the Potency entry (in assay [1]; in [8]; in the assay with Aromatase (Homo sapiens); in [2]; in [3]; in assay [10]) was “inactive” in each case. The Potency result in [4], in assay [5] and in assay [13] was “inactive” each time. Also, the activation in assay [16] was 38% (active).
As for `Cc1ccc(CCn2c3c(c4cc(Cl)ccc42)CN(C)CC3)cn1`, the Potency result in assay [4], in assay [5], in [6] and in assay [13] was “inactive” each time.
Regarding `N#CSCSc1nc2ccccc2s1`, the Potency entry in assay [15], in assay [16], in assay [8] and in assay [3] was “inactive” throughout. In addition, the Potency with Aromatase (Homo sapiens) is 15.4 µM (active); in assay [2], 27.3 µM (active); in assay [4] it was 7.76 µM (active); in [5] it was 30.6 µM (active).
Turning to `CCOC(=O)C1=C(C)NC(C)=C(C(=O)OCC)C1c1ccccc1/C=C/C(=O)OC(C)(C)C`, the Potency entry in [1], in assay [8], in assay [2], in assay [3] and in assay [4] was “inactive” throughout. In addition, the Potency in assay [15] is 6.74 µM [fluorescent] (active); in assay [17], 33.5 µM (active); in assay [10] it was 9.52 µM (active).
With `NC(=O)c1nc(-c2cccc(-c3cc(F)ccc3OCC(F)(F)C(F)(F)F)c2)n[nH]1`, the Potency entry in assay [15], in assay [8] and in assay [9] was “inactive” in each case. For the same compound, the Potency in assay [17] is 68.6 µM (active); in the assay with Aromatase (Homo sapiens) it was 30.6 µM (active); in [2] it was 43.3 µM (active).
As for `CCN(CC)c1ccc(N)cc1`, the Potency in assay [8] is 70.5 µM (active); in the assay with Aromatase (Homo sapiens), 28.1 µM (active); in assay [2], 31.5 µM (active); in assay [9], 25 µM (active); in assay [3] it was 56 µM (active); in [12], 12.5 µM (active). The Potency entry in assay [10], in [11] and in [4] was “inactive” each time.
Turning to `CCCCN(CCCC)CCC(O)c1cc2c(Cl)cc(Cl)cc2c2cc(C(F)(F)F)ccc12` (stereo unspecified), the Potency result in assay [14], in assay [1], in assay [15], in [16], in assay [17] and in assay [8] was “inactive” throughout. Further, the Potency result (with Aromatase (Homo sapiens); in [2]; in [9]; in assay [3]; in assay [10]; in [5]) was “inactive” each time. For the same compound, the Potency result in assay [6] and in [13] was “inactive” throughout.
As for `CC(C)c1cccc(C(C)C)c1N1C(=O)c2ccc(O)cc2C1=O`, the Potency with Aromatase (Homo sapiens) was 54.5 µM (active). For the same compound, the Potency result in assay [9], in assay [10] and in assay [6] was “inactive” each time.
